Some targets named below: NPBWR1; NOX3; NOXA1; NOTCH4; NPR1; NPC1L1.
Assay in all cases: pooled miR-30 sensor sort-seq; sequence = guide strand
Conditions in all cases: shRNA

30 sequences from the OligoGym collection can be followed below.
Note: reference of the scale not given here.

TCACCGCGTAGACAACTGGTAC came in with a sensor-assay potency score (higher = more potent) in the assay with NPBWR1 of -1.33.
On the same count and under the same terms, the value for TAGAGGACACAGATGGTGGACA was -0.757.
TAATAGAAATGAACACCTCTGG returned a sensor-assay potency score (higher = more potent) with NOX3 of -0.368.
As for TAGATTTCAGAAGAGCAGCGAA, the sensor-assay potency score (higher = more potent) with NOX3 is -0.277.
Same read-out and setting: under TAGAAATGAACACCTCTGGGGT stands -0.411.
Take TAGAGGAAGGGGTTGAGGCAGC: the sensor-assay potency score (higher = more potent) with NPBWR1 stood at 0.0364.
Regarding TCTGTCTCTGCATCGAGGGGGC, the sensor-assay potency score (higher = more potent) with NOXA1 was -0.532.
TTGGTGACGGTCTTCATGCGGG displayed a sensor-assay potency score (higher = more potent) in the assay with NPBWR1 of -0.52.
For TCACACAGGACGTCCACCGTGT, the sensor-assay potency score (higher = more potent) in the assay with NOXA1 amounted to 0.181.
ATCACCGCGTAGACAACTGGTA showed a sensor-assay potency score (higher = more potent) in the assay with NPBWR1 of -0.96.
On to TACCAGAACAACTCATAGGAGG, for which the sensor-assay potency score (higher = more potent) with NOX3 is -0.91.
For TATCTTCCTCGCATTATCGCAG, the sensor-assay potency score (higher = more potent) with NOTCH4 is -0.574.
Sequence TGTACTGGTCGATAGCCACGAT came in with a sensor-assay potency score (higher = more potent) in the assay with NPBWR1 of -0.544.
With TTGGTCCAGGGCTGAGTCCAGG, the sensor-assay potency score (higher = more potent) with NOXA1 is -1.7.
On to TAATTATTCTTTCACATGCATA, for which, in the assay with NOX3, the sensor-assay potency score (higher = more potent) was -1.3.
TGATGAAGTAGGAGATAGCGAT returned a sensor-assay potency score (higher = more potent) with NPBWR1 of -0.908.
In the assay with NPBWR1, TCGATAGCCACGATGAGCTTGC returned a sensor-assay potency score (higher = more potent) of 0.0042.
Regarding TTGCATTAACAGCTATCCCATA, the sensor-assay potency score (higher = more potent) with NOX3 is -1.07.
Sequence TTCTTGGTTCCAACTTAGGGGT showed a sensor-assay potency score (higher = more potent) in the assay with NOTCH4 of -0.898.
As to TAAAGCTATGTGAAGAGCCTGA, the sensor-assay potency score (higher = more potent) with NOX3 was determined as 0.784.
As to TAAAATTCAGGCACAGTGCGGA, the sensor-assay potency score (higher = more potent) with NOX3 is -0.0572.
TAGCGGTCTCTACAGAAGGTGA registered a sensor-assay potency score (higher = more potent) with NOX3 of -1.67.
Regarding AACTGGTACAGCCACCGCCAGC, the sensor-assay potency score (higher = more potent) in the assay with NPBWR1 is -1.89.
Turning to TTGAGCAGTTCTGTCCATCGTA, the sensor-assay potency score (higher = more potent) with NOTCH4 worked out at 0.59.
Turning to TTGAGGTAGCTCTCGTTAGGGG, the sensor-assay potency score (higher = more potent) with NOX3 is -0.746.
As for TGGCATCATGGTTCGCTCCTGG, the sensor-assay potency score (higher = more potent) with NOXA1 was -0.558.
Same read-out and setting: the value for TCTGCAGCGACTCCTCCTCGGG was -1.51.
With TGTTGTACTGGTCGATAGCCAC, the sensor-assay potency score (higher = more potent) with NPBWR1 is -0.835.
In the assay with NPR1, TTGTCCAGGATGTTGCTGCTGT showed a sensor-assay potency score (higher = more potent) of -0.0226.
In the case of TTGTGTAAGGCTCACTCTGGGC, in the assay with NPC1L1, the sensor-assay potency score (higher = more potent) was -1.01.
